These results are taken from ChEMBL document CHEMBL1961873, “Compounds: GSK PKIS; Assays: Nanosyn kinase panel” (2012).

Experiment [1] concerns the target T1, Inhibitor of nuclear factor kappa-B kinase subunit epsilon (Homo sapiens) (UniProt Q14164).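 Further: reported values are averaged percent inhibition figures against human IKKε.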
T1 sequence (whole entry): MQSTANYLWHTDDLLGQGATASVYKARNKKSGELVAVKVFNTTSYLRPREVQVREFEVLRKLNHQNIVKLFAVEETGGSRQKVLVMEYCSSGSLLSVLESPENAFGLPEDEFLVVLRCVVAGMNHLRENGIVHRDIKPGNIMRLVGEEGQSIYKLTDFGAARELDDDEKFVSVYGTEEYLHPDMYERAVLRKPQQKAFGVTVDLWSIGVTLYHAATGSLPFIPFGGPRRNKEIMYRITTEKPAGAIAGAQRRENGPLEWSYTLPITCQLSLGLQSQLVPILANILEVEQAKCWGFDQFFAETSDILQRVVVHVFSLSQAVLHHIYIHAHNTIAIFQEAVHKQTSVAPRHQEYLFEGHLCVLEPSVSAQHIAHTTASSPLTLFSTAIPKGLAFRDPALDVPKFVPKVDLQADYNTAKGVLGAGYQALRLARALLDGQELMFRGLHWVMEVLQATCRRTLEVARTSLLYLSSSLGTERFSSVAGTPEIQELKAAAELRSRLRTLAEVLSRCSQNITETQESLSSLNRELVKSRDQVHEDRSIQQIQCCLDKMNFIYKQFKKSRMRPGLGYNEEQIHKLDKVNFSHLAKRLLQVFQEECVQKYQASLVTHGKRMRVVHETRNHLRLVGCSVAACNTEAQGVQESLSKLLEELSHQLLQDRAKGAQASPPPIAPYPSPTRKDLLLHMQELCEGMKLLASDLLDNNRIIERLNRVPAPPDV
As to conditions: at 1 µM.

Experiment [2] has as its target T2, Serine/threonine-protein kinase Nek1 (Homo sapiens) (UniProt Q96PY6).
T2 sequence (whole entry): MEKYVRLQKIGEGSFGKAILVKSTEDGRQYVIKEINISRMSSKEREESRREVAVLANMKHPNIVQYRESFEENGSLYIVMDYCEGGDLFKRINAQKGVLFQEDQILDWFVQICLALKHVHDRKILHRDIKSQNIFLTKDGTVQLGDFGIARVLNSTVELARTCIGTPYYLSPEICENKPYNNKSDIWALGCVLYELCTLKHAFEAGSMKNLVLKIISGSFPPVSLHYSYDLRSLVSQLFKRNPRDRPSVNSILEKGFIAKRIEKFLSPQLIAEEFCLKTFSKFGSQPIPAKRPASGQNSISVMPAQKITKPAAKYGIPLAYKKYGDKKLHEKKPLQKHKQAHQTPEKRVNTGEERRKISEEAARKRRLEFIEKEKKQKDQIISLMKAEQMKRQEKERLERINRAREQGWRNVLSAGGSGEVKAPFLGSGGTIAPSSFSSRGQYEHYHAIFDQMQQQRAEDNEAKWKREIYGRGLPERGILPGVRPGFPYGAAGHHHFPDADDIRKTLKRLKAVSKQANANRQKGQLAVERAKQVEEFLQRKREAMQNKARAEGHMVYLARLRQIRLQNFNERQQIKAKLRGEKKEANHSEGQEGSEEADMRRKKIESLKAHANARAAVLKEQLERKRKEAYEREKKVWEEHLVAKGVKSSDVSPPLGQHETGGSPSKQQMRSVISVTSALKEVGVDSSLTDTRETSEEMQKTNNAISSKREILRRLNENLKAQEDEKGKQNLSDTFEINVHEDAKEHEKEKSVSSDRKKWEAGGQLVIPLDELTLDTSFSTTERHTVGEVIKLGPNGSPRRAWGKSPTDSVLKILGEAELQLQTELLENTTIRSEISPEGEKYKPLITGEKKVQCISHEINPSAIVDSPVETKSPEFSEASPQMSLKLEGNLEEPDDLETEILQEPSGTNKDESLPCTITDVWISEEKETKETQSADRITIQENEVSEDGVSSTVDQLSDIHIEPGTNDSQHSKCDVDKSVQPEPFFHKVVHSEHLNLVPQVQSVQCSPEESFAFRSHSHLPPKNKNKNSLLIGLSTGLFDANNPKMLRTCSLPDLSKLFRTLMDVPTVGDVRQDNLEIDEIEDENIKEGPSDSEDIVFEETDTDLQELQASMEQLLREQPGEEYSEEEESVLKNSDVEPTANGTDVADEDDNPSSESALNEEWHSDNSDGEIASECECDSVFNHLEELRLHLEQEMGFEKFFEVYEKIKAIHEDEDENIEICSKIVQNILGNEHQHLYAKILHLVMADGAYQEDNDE
As to conditions: at 0.1 µM.

The target of experiment [3] is T2, Serine/threonine-protein kinase Nek1 (Homo sapiens). As to conditions: at 1 µM.
In experiment [4] the target is T3, Serine/threonine-protein kinase Nek2 (Homo sapiens) (UniProt P51955).
T3 sequence (whole entry): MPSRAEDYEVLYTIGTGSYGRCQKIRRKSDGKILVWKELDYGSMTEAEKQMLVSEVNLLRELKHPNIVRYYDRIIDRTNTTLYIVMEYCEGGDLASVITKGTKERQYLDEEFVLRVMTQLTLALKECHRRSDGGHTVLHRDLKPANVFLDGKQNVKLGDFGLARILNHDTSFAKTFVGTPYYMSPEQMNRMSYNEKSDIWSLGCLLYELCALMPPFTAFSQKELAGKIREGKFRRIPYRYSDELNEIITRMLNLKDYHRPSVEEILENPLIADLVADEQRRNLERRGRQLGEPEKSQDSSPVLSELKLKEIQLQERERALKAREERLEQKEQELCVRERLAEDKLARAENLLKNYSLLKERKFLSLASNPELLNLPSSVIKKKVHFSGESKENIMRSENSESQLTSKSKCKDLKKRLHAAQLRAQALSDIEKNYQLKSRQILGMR
To be noted: at 0.1 µM.

The target of experiment [5] is T3, Serine/threonine-protein kinase Nek2 (Homo sapiens). As to conditions: at 1 µM.
Experiment [6] deals with Serine/threonine-protein kinase Nek6 (Homo sapiens) (UniProt Q9HC98). As to conditions: at 0.1 µM.
Serine/threonine-protein kinase Nek6 (Homo sapiens), sequence (Q9HC98 whole entry): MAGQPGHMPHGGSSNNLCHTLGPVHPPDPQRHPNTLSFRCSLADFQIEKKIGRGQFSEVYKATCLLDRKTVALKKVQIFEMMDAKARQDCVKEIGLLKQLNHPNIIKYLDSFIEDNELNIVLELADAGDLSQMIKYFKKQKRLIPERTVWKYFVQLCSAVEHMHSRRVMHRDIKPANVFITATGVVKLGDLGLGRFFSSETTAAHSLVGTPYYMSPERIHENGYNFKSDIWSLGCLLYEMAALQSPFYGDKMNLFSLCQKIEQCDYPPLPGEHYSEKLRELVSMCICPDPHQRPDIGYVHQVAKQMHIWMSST
For experiment [7] the target is unchanged. To be noted: at 1 µM.
Experiment [8] concerns the target Serine/threonine-protein kinase Nek7 (Homo sapiens) (UniProt Q8TDX7). To be noted: at 0.1 µM.
The target is the same in experiment [9]. To be noted: at 1 µM.
In experiment [10] the target is T4, Serine/threonine-protein kinase Nek9 (Homo sapiens) (UniProt Q8TD19).
T4 sequence (whole entry): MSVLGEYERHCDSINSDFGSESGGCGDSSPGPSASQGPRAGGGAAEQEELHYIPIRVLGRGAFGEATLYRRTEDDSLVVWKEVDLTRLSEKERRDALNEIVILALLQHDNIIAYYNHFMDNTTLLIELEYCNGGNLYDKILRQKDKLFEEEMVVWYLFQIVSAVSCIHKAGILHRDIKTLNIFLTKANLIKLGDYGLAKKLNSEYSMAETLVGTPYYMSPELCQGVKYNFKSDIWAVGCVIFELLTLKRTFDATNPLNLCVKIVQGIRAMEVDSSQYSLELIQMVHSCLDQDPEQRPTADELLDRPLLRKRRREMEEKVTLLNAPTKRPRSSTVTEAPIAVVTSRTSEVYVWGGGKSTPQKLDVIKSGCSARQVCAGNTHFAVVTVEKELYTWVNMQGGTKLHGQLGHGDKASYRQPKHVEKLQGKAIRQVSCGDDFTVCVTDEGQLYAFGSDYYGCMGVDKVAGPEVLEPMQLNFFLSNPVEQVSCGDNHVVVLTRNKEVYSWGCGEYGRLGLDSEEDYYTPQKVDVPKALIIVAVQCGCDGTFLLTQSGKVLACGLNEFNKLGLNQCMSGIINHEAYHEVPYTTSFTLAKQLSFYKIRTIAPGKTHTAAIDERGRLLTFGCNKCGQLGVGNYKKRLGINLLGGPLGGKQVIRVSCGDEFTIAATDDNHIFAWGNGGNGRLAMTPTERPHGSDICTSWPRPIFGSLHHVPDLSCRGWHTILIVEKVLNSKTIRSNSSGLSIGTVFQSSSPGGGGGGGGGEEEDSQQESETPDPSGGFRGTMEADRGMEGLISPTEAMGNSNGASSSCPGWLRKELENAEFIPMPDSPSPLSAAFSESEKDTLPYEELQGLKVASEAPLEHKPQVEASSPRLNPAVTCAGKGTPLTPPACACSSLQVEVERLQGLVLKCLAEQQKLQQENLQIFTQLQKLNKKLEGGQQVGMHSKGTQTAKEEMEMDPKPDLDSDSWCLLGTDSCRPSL
As to conditions: at 0.1 µM.

Experiment [11] addresses T4, Serine/threonine-protein kinase Nek9 (Homo sapiens). As to conditions: at 1 µM.
Experiment [12] deals with Serine/threonine-protein kinase PLK1 (Homo sapiens) (UniProt P53350). To be noted: at 0.1 µM.
Serine/threonine-protein kinase PLK1 (Homo sapiens), sequence (P53350 whole entry): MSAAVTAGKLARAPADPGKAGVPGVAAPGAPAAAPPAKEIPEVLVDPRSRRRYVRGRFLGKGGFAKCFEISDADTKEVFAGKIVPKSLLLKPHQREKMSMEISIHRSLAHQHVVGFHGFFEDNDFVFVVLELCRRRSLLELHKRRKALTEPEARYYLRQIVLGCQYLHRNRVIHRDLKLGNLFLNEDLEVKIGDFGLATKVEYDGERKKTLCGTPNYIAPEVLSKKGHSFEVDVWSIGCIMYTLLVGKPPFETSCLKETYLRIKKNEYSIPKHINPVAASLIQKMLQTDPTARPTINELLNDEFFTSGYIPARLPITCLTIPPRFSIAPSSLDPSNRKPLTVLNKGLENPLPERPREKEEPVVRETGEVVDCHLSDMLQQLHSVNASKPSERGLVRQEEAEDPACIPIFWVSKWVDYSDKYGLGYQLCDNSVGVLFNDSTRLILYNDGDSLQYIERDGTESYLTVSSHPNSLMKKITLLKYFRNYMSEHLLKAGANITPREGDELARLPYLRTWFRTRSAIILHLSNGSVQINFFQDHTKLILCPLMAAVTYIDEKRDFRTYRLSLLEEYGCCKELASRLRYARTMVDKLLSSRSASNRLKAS
The target is the same in experiment [13]. To be noted: at 1 µM.
The target of experiment [14] is T5, Dual specificity protein kinase TTK (Homo sapiens) (UniProt P33981).
T5 sequence (whole entry): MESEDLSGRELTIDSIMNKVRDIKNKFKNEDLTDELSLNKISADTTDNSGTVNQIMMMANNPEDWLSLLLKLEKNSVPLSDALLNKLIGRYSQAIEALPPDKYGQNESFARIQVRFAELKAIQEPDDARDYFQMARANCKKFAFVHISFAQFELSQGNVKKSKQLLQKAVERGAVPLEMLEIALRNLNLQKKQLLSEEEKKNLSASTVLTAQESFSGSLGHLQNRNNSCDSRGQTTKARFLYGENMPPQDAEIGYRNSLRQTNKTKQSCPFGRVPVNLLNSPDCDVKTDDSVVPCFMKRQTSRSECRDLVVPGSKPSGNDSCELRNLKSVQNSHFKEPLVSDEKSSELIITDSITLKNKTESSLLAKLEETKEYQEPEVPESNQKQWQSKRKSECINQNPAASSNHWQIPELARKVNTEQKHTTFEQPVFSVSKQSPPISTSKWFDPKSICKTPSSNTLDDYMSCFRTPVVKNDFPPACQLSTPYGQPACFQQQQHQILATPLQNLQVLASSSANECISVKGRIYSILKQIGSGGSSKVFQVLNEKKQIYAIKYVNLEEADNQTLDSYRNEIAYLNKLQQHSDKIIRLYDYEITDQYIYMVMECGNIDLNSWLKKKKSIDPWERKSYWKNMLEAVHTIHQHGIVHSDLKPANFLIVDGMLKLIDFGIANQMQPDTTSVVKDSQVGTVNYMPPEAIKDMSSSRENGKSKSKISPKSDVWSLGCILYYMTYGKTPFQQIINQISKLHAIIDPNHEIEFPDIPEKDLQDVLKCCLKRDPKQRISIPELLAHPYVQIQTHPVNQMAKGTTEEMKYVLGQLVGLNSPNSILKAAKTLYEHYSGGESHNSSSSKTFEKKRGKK
To be noted: at 0.1 µM.

The subject of experiment [15] is T6, Receptor-type tyrosine-protein kinase FLT3 (Homo sapiens), P36888 [D835Y].
T6 sequence (whole entry): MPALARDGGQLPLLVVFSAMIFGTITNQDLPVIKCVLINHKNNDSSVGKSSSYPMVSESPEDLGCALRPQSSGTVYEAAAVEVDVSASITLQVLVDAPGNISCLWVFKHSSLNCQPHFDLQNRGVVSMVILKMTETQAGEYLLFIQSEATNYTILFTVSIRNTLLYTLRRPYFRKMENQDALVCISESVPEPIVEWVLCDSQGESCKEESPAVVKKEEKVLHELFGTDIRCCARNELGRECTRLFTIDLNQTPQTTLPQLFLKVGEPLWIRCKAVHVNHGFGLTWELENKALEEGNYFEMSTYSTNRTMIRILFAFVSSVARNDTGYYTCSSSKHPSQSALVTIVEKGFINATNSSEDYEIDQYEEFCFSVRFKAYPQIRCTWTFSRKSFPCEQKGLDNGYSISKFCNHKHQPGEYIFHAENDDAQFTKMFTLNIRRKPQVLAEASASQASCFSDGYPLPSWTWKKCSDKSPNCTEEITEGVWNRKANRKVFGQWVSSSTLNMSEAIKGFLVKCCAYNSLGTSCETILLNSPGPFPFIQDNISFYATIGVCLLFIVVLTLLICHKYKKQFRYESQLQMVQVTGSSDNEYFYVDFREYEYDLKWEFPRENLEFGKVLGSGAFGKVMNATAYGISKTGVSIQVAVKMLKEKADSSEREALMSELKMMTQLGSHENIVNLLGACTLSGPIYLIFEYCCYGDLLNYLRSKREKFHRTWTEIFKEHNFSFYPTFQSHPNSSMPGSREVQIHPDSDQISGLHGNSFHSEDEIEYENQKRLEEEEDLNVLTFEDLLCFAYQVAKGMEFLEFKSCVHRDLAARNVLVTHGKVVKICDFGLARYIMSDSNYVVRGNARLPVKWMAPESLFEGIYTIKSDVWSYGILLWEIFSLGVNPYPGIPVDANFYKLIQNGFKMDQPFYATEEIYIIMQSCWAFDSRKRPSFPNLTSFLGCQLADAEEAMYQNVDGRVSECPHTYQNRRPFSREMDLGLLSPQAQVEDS
To be noted: at 1 µM.

Experiment [16] has as its target Vascular endothelial growth factor receptor 3 (Homo sapiens) (UniProt P35916). To be noted: at 0.1 µM.
Experiment [17] shares this target. As to conditions: at 1 µM.
Experiment [18] addresses Macrophage colony-stimulating factor 1 receptor (Homo sapiens) (UniProt P07333). To be noted: at 0.1 µM.
For experiment [19] the target is unchanged. To be noted: at 1 µM.
Experiment [20] concerns the target Tyrosine-protein kinase Fyn (Homo sapiens) (UniProt P06241). To be noted: at 0.1 µM.

Macrophage colony-stimulating factor 1 receptor (Homo sapiens), sequence (P07333 whole entry): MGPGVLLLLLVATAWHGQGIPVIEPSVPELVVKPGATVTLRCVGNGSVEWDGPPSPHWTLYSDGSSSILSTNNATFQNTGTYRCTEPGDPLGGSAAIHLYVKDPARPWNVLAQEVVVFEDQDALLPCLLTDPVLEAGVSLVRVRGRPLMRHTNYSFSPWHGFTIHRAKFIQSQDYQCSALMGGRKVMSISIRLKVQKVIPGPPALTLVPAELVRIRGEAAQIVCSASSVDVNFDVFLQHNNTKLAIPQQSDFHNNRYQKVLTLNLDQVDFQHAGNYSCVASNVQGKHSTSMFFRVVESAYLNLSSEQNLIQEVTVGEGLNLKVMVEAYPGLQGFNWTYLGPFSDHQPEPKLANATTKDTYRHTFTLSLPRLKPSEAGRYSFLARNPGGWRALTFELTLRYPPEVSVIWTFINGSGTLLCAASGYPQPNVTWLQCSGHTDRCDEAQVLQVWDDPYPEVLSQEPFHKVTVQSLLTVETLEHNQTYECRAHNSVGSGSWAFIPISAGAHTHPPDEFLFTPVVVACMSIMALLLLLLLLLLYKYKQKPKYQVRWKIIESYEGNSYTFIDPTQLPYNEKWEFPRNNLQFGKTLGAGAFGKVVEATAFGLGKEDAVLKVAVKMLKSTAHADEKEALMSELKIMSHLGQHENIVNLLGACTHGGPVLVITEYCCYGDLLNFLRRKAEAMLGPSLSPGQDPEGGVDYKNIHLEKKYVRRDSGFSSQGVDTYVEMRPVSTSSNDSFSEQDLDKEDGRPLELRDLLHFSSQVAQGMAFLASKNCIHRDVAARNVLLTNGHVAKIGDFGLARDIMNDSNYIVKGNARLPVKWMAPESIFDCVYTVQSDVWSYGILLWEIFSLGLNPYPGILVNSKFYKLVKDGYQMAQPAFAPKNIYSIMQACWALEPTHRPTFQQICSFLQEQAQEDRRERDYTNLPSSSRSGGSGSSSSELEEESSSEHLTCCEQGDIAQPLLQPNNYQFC
Serine/threonine-protein kinase Nek7 (Homo sapiens), sequence (Q8TDX7 whole entry, looked up): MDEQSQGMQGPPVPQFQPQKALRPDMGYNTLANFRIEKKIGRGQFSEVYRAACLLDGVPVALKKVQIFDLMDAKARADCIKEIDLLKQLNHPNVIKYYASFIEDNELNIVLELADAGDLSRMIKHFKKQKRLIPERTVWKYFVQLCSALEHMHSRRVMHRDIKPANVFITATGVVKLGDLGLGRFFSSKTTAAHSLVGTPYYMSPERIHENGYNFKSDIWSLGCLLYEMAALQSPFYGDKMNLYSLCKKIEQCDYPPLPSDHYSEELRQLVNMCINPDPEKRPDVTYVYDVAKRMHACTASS
Vascular endothelial growth factor receptor 3 (Homo sapiens), sequence (P35916 whole entry): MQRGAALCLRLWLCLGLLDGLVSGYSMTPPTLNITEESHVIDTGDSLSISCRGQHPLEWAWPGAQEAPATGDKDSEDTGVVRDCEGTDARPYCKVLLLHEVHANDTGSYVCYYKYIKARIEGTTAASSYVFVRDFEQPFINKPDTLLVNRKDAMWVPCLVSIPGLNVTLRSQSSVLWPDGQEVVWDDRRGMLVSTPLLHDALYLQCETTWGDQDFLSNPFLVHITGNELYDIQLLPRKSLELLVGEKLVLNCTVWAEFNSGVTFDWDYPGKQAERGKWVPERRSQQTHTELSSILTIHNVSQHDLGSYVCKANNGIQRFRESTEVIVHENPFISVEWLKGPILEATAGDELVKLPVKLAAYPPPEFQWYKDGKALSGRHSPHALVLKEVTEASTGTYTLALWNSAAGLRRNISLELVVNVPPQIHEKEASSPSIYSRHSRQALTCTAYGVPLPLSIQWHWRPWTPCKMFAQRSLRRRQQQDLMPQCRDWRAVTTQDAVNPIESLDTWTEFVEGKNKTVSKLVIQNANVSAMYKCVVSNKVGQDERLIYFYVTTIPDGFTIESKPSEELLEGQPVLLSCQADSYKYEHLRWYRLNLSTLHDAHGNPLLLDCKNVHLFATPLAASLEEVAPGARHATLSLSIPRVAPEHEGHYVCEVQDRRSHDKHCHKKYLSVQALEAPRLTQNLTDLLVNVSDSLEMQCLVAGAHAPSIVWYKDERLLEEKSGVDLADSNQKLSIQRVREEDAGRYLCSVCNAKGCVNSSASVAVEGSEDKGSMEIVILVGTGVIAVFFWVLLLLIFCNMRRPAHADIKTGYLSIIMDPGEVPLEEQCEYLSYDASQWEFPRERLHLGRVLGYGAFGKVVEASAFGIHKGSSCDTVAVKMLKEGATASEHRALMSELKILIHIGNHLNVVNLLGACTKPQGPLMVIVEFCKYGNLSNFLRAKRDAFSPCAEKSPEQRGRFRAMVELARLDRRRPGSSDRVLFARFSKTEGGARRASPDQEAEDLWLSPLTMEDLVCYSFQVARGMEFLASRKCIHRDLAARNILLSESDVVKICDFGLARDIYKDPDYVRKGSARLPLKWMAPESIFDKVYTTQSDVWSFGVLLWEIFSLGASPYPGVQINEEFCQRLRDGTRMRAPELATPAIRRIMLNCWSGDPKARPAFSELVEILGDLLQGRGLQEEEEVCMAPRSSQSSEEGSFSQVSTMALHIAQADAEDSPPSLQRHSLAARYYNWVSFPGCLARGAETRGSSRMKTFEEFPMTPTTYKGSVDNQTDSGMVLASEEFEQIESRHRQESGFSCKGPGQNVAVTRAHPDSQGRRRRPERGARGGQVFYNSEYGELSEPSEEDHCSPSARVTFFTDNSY
Tyrosine-protein kinase Fyn (Homo sapiens), sequence (P06241 2-537 limits assumed): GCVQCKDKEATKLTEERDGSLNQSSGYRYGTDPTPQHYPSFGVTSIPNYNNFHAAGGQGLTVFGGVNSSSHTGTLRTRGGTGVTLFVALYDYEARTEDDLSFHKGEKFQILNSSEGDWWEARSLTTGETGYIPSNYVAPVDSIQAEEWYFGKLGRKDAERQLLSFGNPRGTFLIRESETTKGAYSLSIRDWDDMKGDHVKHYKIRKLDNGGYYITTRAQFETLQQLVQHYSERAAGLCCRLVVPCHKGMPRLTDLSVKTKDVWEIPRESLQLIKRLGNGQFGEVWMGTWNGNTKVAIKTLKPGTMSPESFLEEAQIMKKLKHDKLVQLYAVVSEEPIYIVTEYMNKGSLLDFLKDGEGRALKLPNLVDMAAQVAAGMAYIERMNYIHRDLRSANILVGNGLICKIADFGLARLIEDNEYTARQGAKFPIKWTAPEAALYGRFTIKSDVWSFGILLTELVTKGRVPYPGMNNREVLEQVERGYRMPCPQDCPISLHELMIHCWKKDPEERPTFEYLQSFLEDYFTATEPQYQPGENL

On to `NS(=O)(=O)c1ccc(N/N=C2\C(=O)Nc3ccc(Cl)cc32)cc1`, for which the inhibition was determined as 8.2% in experiment [1]; 2.48% in experiment [2]; 3.33% in experiment [3]; 4.08% in experiment [4]; 4.1% in experiment [5]; 4.79% in [6]. Moreover, the inhibition in experiment [7] turned out to be 4.93%; in [8] it was 2.88%; in experiment [9] it was 3.63%; in [10], 7.35%; in experiment [11], 9.42%; in [12] it was 1.63%. The inhibition came out at 2.65% in experiment [13]; 14% in [14]; 16.4% in experiment [15]; 4.36% in [16]; 9.79% in experiment [17]; 3.24% in [18]. In addition, the values for the inhibition in [19] and in [20] were 31.8% and 0.23%, respectively.
